# Data as given in PubChem BioAssay AID463173 (ICCB-Longwood Screening Facility, Harvard Medical School, 2010).
# The whole screen tested about 52,000 compounds, of which about 4,300 (8.3%) were called active. Cut-off read from the data, not from the text of the source: active = survival mostly below about 52% (no sharp cut-off); inactive = mostly above about 56%. The full list was thinned out, with actives kept by preference.
# System: DeltatarO mutant
# Assay: S. aureus survival, RN4220 and DeltatarO strains – OD600, teichoic acid synthesis inhibitors, primary screen (AID 463173)
# Conditions: S. aureus RN4220 wild type/DeltatarO growth, OD600, 18 h, active compounds read low, screened at 18.75 µg/mL (by protocol)
row,Compound,survival
1,CCc1ccc2oc(-c3cccc(NC(=O)C(C)(C)Oc4ccc(Br)cc4)c3)nc2c1,36% (active)
2,COc1ccc(-c2nc(S(=O)(=O)c3ccccc3)c(N3CCC(C)CC3)o2)cc1,74% (inactive)
3,COc1ccc(C(C)C)cc1S(=O)(=O)NCCc1c(C)[nH]c2ccc(C)cc12,84% (inactive)
4,CN(C)c1ccc(CNC(=O)CCC(=O)N2Cc3ccccc3Oc3ncccc32)cc1,83% (inactive)
5,Cc1oc(-c2ccc(C(=O)NCc3ccccc3)cc2)nc1CS(=O)(=O)c1ccccc1,88% (inactive)
6,COc1ccc(CN2CCc3c(c(=O)n4ncc(C(=O)N5CCN(c6ccccc6OC)CC5)c4n3C)C2)cc1,89% (inactive)
7,COc1ccc(OCc2nc3c4c(-c5ccc(OC)cc5)c(-c5ccc(OC)cc5)oc4ncn3n2)cc1,70% (inactive)
8,CCCOc1ccc(C(=O)Nc2ccc3oc(-c4ccncc4)nc3c2)cc1,62% (inactive)
9,Cc1cc(OCC(=O)Nc2ccc3c(c2)OCCO3)cc(C)c1Cl,77% (inactive)
10,C=CCSc1nnc(-c2ccccc2)n1-c1ccccc1,103% (inactive)
11,Cc1cccc(NC(=O)c2c(NC(=O)c3ccco3)sc3c2CCC(C(C)(C)C)C3)c1 (stereo not given),85% (inactive)
12,CCN(CCCNC(=O)c1ccc(Sc2ccc(Cl)cc2)c(NC(C)=O)c1)c1cccc(C)c1,89% (inactive)
13,O=c1n(Cc2ccc(Cl)cc2)c2ccccc2c2nc(-c3ccccc3)nn12,95% (inactive)
14,CCOc1ccccc1NC(=O)c1c(NC(=O)c2ccccc2)sc2c1CCCC2,58% (inactive)
15,O=c1cc(-c2ccccc2)nc(SCc2nc(-c3ccc(C(F)(F)F)cc3)no2)[nH]1,188% (inactive)
16,Cc1[nH]c2ccc(-c3nnc(SCC(=O)N4c5ccccc5CCc5ccccc54)o3)cc2c1C,89% (inactive)
17,Cc1ccc(S(=O)(=O)NCC(c2ccc(N(C)C)cc2)N2CCCC2)cc1 (stereo not given),98% (inactive)
18,CCOc1cccc2sc(NC(=O)c3ccc(S(=O)(=O)N4CCCc5ccccc54)cc3)nc12,74% (inactive)
19,CCCOc1cccc(C(=O)Nc2cc(-c3nc4ccccc4[nH]3)ccc2C)c1,56% (active)
20,O=C(c1ccc2c(c1)N(Cc1ccc(F)cc1)C(=O)c1ccccc1S2(=O)=O)N1CCN(Cc2ccccc2)CC1,72% (inactive)
21,COC(=O)c1ccc(NC(=O)CN(C)S(=O)(=O)c2ccc(Br)s2)cc1,73% (inactive)
22,COc1ccc(-c2cc(C(F)(F)F)n3nc(C(=O)O)c(Cl)c3n2)cc1OC,70% (inactive)
23,Cc1ccc(Cl)cc1NC(=O)c1cc(S(=O)(=O)N2CCCCCC2)cn1C,71% (inactive)
24,Cc1c(C(=O)Nc2ccccc2F)sc2ncnc(N(C)C3CCCCC3)c12,37% (active)
25,Cc1ccc(NC(=O)Cn2c(=O)cc(-c3ccccc3)c3c(C)nn(C)c32)c(Cl)c1,78% (inactive)
26,O=c1oc2cc(Br)ccc2n1CO,105% (inactive)
27,COc1ccccc1CNC(=O)Cn1c(=O)oc2cc(S(=O)(=O)N3CCC(C)CC3)ccc21,143% (inactive)
28,CCS(=O)(=O)N1CCC(n2c(C(F)(F)F)nc3cccnc32)CC1,76% (inactive)

row,Compound,survival
1,Cc1ccccc1/C=C(\C#N)c1nc(-c2ccc(Cl)cc2)cs1,14% (active)
2,COc1ccc(-n2nc3ccc(NC(=O)COc4ccc(C)c(C)c4)cc3n2)cc1,56% (inactive)
3,CC1CCN(c2nc(-c3ccc(C(C)(C)C)cc3)nc3ccccc23)CC1,6% (active)
4,CNC(=O)c1ccc2nc(CCc3ccccc3)oc2c1,80% (inactive)
5,COc1ccc(Cl)cc1NC(=O)Cn1c(=O)c(-c2ccccc2NC(C)=O)nc2ccccc21,103% (inactive)
6,COC(=O)C1=NNC2(c3ccc(C)cc3)C(=O)N(c3ccc(C)cc3)C(=O)C12 (stereo not given),107% (inactive)
7,Cc1nc2nc(SCC(=O)NC3CCC(C)CC3)nn2c(C)c1Cc1ccccc1Cl (stereo not given),83% (inactive)
8,COc1ccc(OC)c(NC(=O)c2nc(S(=O)(=O)Cc3ccc(F)cc3)ncc2Cl)c1,-5% (active)
9,Cc1cccc(C(=O)OCc2cc(=O)n3nc(-c4cccs4)sc3n2)c1,101% (inactive)
10,Cc1ccc(-c2nc3cc(C(C)C)ccc3o2)cc1NC(=O)c1cccs1,57% (inactive)
11,Cc1cccc(-c2cc3nc(-c4ccccc4)cc(=O)n3[nH]2)c1,97% (inactive)
12,COc1ccc(C(=O)NCCSc2ccccn2)cc1,78% (inactive)
13,CC(C)c1ccc(OC(=O)c2cc(-c3ccc4c(c3)OCCO4)on2)cc1,8% (active)
14,Cn1cc(S(=O)(=O)N2CCCC2)cc1C(=O)Nc1ccc(F)cc1F,77% (inactive)
15,Cc1ccc(C)c(N2CCN(C(=O)Cn3cnc4onc(-c5ccc(F)cc5)c4c3=O)CC2)c1,83% (inactive)
16,CCOc1ccc(Cn2c(-c3ccc(OCC)c(OC)c3)nc3ccccc32)cc1OC,79% (inactive)
17,Fc1ccc(NCc2nnc3n2CCCCC3)cc1Cl,102% (inactive)
18,O=C(CSCc1ccccc1Cl)N1CCN(c2ccc(Cl)cc2)CC1,92% (inactive)
19,O=C(Nc1ccccc1C(F)(F)F)C1(S(=O)(=O)c2ccc(Cl)cc2)CC1,84% (active)
20,Cc1ccc(S(=O)(=O)c2nc(-c3ccccc3)oc2SCC(=O)NC2CCCCC2)cc1,166% (inactive)
21,Cc1ccc(C(=O)COC(=O)c2cc(-c3ccccc3)nc3ccccc23)cc1C,125% (inactive)
22,CN(C)c1ccc(C(CNC(=O)c2c(F)cccc2Cl)N2CCOCC2)cc1 (stereo not given),25% (active)
23,Cc1ccc(CCNC(=O)CCCn2c(=O)c3cccn3c3ccc(F)cc32)cc1,33% (active)
24,CC(C)Nc1c(-c2ccccc2)nc2ccccn12,105% (inactive)
25,CCc1ccc(NC(=O)c2sc3nc(C)c(Cl)c(C)c3c2NC(=O)c2ccccc2OC)cc1,130% (inactive)
26,CC(=O)N1CCCc2cc(S(=O)(=O)NCc3cccc(C)c3)ccc21,78% (inactive)
27,CCOC(=O)c1cnn(-c2ccc(C(=O)Nc3cccc(C(C)=O)c3)cc2)c1N,55% (inactive)
